Pf growth 48h – inhibits P. falciparum growth in the first generation, 48 h | P. falciparum luciferase growth in erythrocytes, 48 h | Potency, µM (series often up to 28.7 µM), without a hit: at the top dose activity change, negative = inhibition, most hits filed as inhibitors | 310,000 tested, 5.9% active; further: on the % scale 0 is the no-effect control and ±100 the full control effect
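Luciferase-expressing parasites in RBCs, 2% Hct / 0.1% parasitemia final; RPMI 1640 + 0.5% Albumax; 37 C, 5% CO2, one generation; luminescence read-out, lower signal = inhibition.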
AMA1-RON2 inh – disrupts binding of P. falciparum AMA1 to RON2 | AlphaScreen AMA1-biotinylated RON2 peptide binding | Potency, µM (highest dose often 58.2 µM), inactives show at the top dose activity change, negative = inhibition, usual class: inhibitors | 360,000 tested, 0.2% active | AID 720542;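 further: 0% = vehicle wells and -100% = peptide control; nearly all actives have a fitted effect of over 45% in size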
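AMA1 (3D7) with his tag at 25 nM final met compounds first, then biotinylated RON2 peptide at 25 nM; detection used donor plus acceptor beads, 10 µg/mL apiece, read by AlphaScreen after 30 min at room temperature.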
Pf growth 96h – inhibits malaria parasite growth, 96 h. P. falciparum luciferase reporter growth, 96 h. Potency, µM (series often up to 28.7 µM), for the others: at the top dose activity change, negative = inhibition, usual class: inhibitors. 320,000 tested, 6.9% active. AID 504834; further: on the % scale 0 is the no-effect control and ±100 the full control effect
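Luminescence readout: decreased luciferase signal marks inhibited growth of reporter-expressing P. falciparum in infected red cells (2% hematocrit, 0.05% parasitemia final), exposed to compound two generations (96 h, 37 C, 5% CO2).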
SARS PLP yeast – inhibitors of SARS-CoV papain-like protease in yeast; S. cerevisiae expressing SARS-CoV PLpro, growth rescue; Potency, µM (titrated, usually from 32.9 µM), without a hit: at the top dose activity, positive = growth rescue, hits mostly activators; 330,000 tested, 0.19% active; calls by dose curve; further: 0% is about no effect; nearly all actives have a fitted effect of over 55% in size
* = called active by the depositor; i = inactive; ? = inconclusive; · = no result given; [ ] = dose if it differs, or a comment. Most compounds without a hit are left out; they make up all but 9.4% or so of the library. Unless noted, the call rests on the fitted dose curve; in most records, active means well fitted curve in the direction sought with a large enough effect; inconclusive means small, poorly fitted or top-dose-only effect, or another doubt; inactive means no such curve, though single readings can be large; an effect the other way counts as inactive or inconclusive. Potency means the concentration at half of the fitted maximal effect.

SMILES	Pf growth 48h	AMA1-RON2 inh	Pf growth 96h	SARS PLP yeast
O=C1NC(=O)C2(C(=O)N1)C(c1ccc(F)cc1)NC(=S)NC2c1ccc(F)cc1 (centres undefined)	·	27.4%	?	-3.5%
O=C(CCCn1c(=S)[nH]c2cc3c(cc2c1=O)OCO3)NCc1cccc(Cl)c1	-29.4%	113.5%	9.28µM*	0.2%
CCOC(=O)c1cc2c(=O)n3ccccc3nc2n(C)c1=NC(=O)c1c(-c2c(F)cccc2Cl)noc1C	·	18.7%	·	·
Cc1cc(C)n(-c2nc(NCCN(C)C)c3c4c(sc3n2)CCCC4)n1	?	6.3%	-2.4%	0.9%
COCCNC(=O)NC(=O)COC(=O)C12CC3CC(CC(NC(C)=O)(C3)C1)C2	32.6%	4.8%	·	6.4%
Cc1[nH]n(-c2ccccc2)c(=O)c1/C=N/c1nn[nH]n1	65.8%	15.4%	i	-0.4%
CCOC(=O)N1CCN(Cc2nc3c(c(=O)[nH]c(=O)n3C)n2Cc2cc(C)ccc2C)CC1	13.1µM*	1.4%	-5.4%	1.2%
COc1ccc2[nH]c(=O)c(CN(Cc3nnnn3Cc3ccco3)C3CCCCC3)cc2c1	?	?	5.22µM*	21.6%
CCN(CC)C(=O)CSc1nnc(CCN)o1	22.8%	38.5%	-16.7%	3.3%
CCn1cc(C(=O)NCCCO)c(=O)c2cc(F)c(N3CCN(C)CC3)cc21	5.2%	4.9%	?	-0.4%
Cc1ccccc1Nc1nc(-c2sc(NC(=O)c3ccc([N+](=O)[O-])cc3)nc2C)cs1	?	·	13.1µM*	1.3%
COc1cc(S(=O)(=O)N2CCC(c3nc4ccccc4s3)CC2)ccc1S(=O)(=O)NC1CCCC1	?	-2.5%	9.28µM*	1.3%
C=CCn1c(O)c(C(C)=Nc2ccc(N(C)C)cc2)c(=O)[nH]c1=O	11.7µM*	-11.9%	·	0.8%
CCn1cc(C(=O)NCCCOC(C)C)c(=O)c2cc(S(=O)(=O)N3CCC(C)CC3)ccc21	?	-8.5%	1.04µM*	-5.2%
COc1ccc(C(CC(=O)O)NS(=O)(=O)c2ccc(C)cc2)cc1 (centres undefined)	34.6%	12.2%	·	4.1%
Cc1nnc(NC(=O)c2ccc(S(=O)(=O)N(C)Cc3ccccc3)cc2)o1	?	33.4%	?	16.9%
C/C(O)=C\c1nc2ccccc2oc1=O	?	45.8%	?	-12.8%
CCOC(=O)Cc1csc(NC(=O)c2ccc(Cl)nc2)n1	?	27.9%	0.0%	0.0%
FC(F)(F)c1cc(-c2ccccc2)nc2ncnn12	?	-0.1%	25.1%	17.9%
Cn1c(-c2ccc3c(c2)OCO3)cc(=O)c2ccccc21	?	9.1%	11.1%	-2.7%
CCn1c(-c2ccc(-c3ccccc3)cc2)c[nH]c1=S	·	10.2%	4.65µM*	28.9%
Cc1ccc(C)c2[nH]c(=O)c(CCNC(=O)CCc3ccccc3)cc12	-4.8%	0.7%	5.5%	8.6%
CC(Oc1cccc(Br)c1)C(=O)NNC(=O)c1ccccn1 (centres undefined)	·	87.7%	·	-33.0%
Cc1ccccc1NC(=S)N(CCCN1CCCCC1)Cc1ccco1	-16.8%	-1.4%	-17.2%	16.2%
CSCCC1Nc2ccc(S(=O)(=O)N3CCOCC3)cc2NC1=O (centres undefined)	-23.9%	6.3%	10.4µM*	2.8%
SMILES	Pf growth 48h	AMA1-RON2 inh	Pf growth 96h	SARS PLP yeast
Cc1cccc(NC(=O)CSc2nc3ccccc3c(=O)n2C)c1	14.7µM*	-6.0%	?	-4.5%
CCN1CCN(C(=O)C(=O)c2cn(CC(=O)N3CCCCCC3)c3ccccc23)CC1	?	14.8%	?	21.8%
Cc1ccc(-c2c[n+](CC(=O)Nc3ccccc3C)c3n2CCC3)cc1	?	-15.0%	6.57µM*	0.1%
C/C(=N/NC(=O)c1cc(-c2ccccc2)nc2c(Cl)cccc12)c1cccnc1	?	12.4%	10.4µM*	12.4%
CCN(C)C(=O)Oc1cccc([C@H](C)N(C)C)c1	-2.6%	·	-2.2%	·
CCn1nc(C)c(NC(=O)CC23CC4CC(CC(C4)C2)C3)c1C	-13.9%	0.8%	8.28µM*	-2.3%
Fc1ccc(COc2ccc(Br)cc2CNCc2ccncc2)cc1	8.28µM*	-4.8%	?	-22.8%
CN(C)CCCN(C(=O)c1ccc2c(c1)OCCO2)c1nc2cc3c(cc2s1)OCO3	-12.4%	-12.8%	?	-4.3%
O=C(c1ccc2c(=O)n3c(nc2c1)CCCCC3)N1CCN(C(c2ccccc2)c2ccccc2)CC1	·	3.2%	1.85µM*	-2.4%
Cc1cccc(NC(=O)c2nc[nH]c2C(=O)NCCCCCNC(=O)OC(C)(C)C)c1	2.62µM*	100.2%	?	-0.9%
Cc1noc(C)c1COc1cccc(C(=O)N2CCN(C/C=C/c3ccccc3)CC2)c1	10.4µM*	-12.4%	·	0.0%
CCOc1ccccc1C(=O)Nc1cc(C(=O)NCCc2ccccc2)ccc1Cl	?	-1.2%	?	-3.9%
COc1ccc(N2CCN(C(=O)c3ccc(-c4nc5ccccc5s4)o3)CC2)cc1	14.0%	-4.9%	?	-2.3%
OCc1ccccc1Cn1ccnc1	·	-5.7%	·	·
CCOC(=O)c1cccnc1SCC(=O)N(CC)c1cccc(C)c1	·	6.9%	11.7µM*	9.8%
CC(C)(C)C(=O)NC1=NCCS1	9.8%	-6.4%	1.47µM*	2.6%
N=c1c(S(=O)(=O)c2ccc(Br)cc2)cc2c(=O)n3ccccc3nc2n1C1CCCC1	10.4µM*	-8.0%	11.7µM*	·
CCN(CC)C(=O)c1cn(CCC#N)nc1-c1ccc2ccccc2c1	173.0%	-6.8%	?	-1.1%
O=C(CCc1ccccc1)Nc1cc(NC(=O)CCc2ccccc2)cc(C(=O)O)c1	-6.8%	-15.8%	23.3%	0.6%
COc1cccc(CN(C)CC(=O)Nc2ccccc2C(=O)NC2CC2)c1	-23.6%	23.4%	-25.6%	-6.7%
FC(F)Sc1ccc(NC(=S)NC2CCCC2)cc1	86.2%	0.3%	24.9%	8.7%
NC(=O)c1cc(-c2ccccc2)nc(N2CCCCCC2)n1	0.3%	26.6%	13.1µM*	-8.4%
COc1ccc2nc(C)cc(N/N=C/c3ccccc3)c2c1	0.147µM*	3.9%	0.147µM*	-1.7%
O=C(CSc1nc2ccccc2c(=O)n1CCCN1CCOCC1)Nc1cccc(S(=O)(=O)N2CCCCCC2)c1	0.522µM*	-28.1%	0.522µM*	9.9%
Cc1nn(-c2ccccc2)c2nc(N)c(C#N)c(-c3ccc(O)c(O)c3)c12	0.0%	2.1%	0.0%	-0.1%
O=C(CSc1nnc(-c2cccs2)n1-c1ccccc1)N1CCCC1	1.5%	-2.0%	9.28µM*	-1.2%
